Assay results: the supplement of paper PMC12067093, “Discovery and optimisation of a covalent ligand for TRIM25 and its application to targeted protein ubiquitination” (Chemical Science, 2025)
Targets with the largest changes are over-represented here; the source holds about 21,000 in all.

Compound: CC1Cc2ccccc2N1C(=O)C1CCCN(C1)C(=O)CCl (mixture of isomers) [TRIM25 ligand 11 (diastereomer mixture)]
Assay: probe-labelled cysteine peptide fold change vs DMSO (competition) (log2 fold change); higher = less target engagement (more negative = stronger competition)
Settings: THP-1, incubation time: 4 h
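Also: competitive chemoproteomic profiling in live THP-1 cells with an iodoacetamide desthiobiotin (IA-DTB) probe, comparing probe-labelled peptide intensities in compound-treated cells against DMSO-treated controls.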

Sequence of UniProt Q92466 (Q92466 whole entry): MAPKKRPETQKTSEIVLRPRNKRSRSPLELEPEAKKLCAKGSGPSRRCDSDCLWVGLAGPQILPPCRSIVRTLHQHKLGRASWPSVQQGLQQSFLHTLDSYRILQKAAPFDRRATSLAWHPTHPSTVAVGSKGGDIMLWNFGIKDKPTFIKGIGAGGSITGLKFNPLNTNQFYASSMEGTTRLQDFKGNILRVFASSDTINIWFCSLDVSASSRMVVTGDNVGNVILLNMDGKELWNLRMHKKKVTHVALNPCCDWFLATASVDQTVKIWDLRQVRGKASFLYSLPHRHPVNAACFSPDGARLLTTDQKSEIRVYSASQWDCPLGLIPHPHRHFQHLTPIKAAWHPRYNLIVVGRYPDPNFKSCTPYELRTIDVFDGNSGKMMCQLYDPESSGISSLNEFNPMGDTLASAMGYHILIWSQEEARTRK
Sequence of UniProt O60610 (O60610 whole entry, looked up): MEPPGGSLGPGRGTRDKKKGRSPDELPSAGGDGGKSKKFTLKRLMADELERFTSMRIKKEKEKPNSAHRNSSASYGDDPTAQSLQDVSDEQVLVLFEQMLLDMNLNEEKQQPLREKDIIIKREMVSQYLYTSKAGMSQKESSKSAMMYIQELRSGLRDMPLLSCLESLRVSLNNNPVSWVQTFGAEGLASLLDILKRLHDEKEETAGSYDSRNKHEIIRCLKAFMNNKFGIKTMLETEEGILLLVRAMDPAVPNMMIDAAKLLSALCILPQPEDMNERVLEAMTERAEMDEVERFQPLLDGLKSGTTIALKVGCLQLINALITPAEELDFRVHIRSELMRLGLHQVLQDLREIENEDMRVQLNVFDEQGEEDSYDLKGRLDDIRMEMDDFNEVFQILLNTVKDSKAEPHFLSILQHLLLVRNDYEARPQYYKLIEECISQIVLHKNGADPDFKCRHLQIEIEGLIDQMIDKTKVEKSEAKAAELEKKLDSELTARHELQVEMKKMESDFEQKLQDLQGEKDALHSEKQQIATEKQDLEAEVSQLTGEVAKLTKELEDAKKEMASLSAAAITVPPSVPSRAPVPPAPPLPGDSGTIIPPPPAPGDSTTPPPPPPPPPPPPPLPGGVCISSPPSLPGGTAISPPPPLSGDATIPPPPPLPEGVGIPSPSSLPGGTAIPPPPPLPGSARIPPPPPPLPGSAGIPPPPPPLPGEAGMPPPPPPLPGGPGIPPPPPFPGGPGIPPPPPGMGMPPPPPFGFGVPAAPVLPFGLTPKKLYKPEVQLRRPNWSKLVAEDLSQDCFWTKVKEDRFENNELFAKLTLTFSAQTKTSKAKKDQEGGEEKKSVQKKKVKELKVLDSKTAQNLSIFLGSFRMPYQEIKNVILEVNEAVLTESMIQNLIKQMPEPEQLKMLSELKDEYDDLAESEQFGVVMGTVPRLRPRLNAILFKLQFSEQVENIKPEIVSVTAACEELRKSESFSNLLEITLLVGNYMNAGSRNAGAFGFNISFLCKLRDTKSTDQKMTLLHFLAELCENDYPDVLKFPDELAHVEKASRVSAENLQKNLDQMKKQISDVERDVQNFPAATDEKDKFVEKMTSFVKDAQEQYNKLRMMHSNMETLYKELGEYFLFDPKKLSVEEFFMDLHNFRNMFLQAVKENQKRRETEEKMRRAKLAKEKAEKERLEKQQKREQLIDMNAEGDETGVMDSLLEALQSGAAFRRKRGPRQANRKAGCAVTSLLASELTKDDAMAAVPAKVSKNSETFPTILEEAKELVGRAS
Sequence of UniProt P35221 (P35221 whole entry, looked up): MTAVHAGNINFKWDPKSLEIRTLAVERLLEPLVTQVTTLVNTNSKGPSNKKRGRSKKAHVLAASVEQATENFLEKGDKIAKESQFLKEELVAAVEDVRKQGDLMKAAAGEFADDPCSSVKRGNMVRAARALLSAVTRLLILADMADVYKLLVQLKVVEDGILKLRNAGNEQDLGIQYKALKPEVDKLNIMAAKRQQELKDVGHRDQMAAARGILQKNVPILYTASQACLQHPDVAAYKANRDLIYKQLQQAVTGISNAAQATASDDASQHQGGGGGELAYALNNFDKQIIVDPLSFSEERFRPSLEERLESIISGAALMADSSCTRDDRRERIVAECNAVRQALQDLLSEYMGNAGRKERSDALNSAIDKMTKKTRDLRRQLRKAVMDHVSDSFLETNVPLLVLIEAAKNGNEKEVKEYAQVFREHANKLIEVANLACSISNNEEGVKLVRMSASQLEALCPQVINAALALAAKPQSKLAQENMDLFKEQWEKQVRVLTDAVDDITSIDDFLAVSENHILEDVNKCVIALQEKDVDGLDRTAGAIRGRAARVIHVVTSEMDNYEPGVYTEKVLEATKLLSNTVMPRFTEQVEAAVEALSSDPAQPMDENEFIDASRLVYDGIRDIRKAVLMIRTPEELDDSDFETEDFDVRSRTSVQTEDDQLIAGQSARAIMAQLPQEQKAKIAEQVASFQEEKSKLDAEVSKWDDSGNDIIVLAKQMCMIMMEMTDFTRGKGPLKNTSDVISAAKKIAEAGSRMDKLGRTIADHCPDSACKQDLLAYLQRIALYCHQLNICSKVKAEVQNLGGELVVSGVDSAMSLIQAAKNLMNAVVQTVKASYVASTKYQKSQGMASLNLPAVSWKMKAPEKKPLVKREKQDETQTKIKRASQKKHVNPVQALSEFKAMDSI
Sequence of UniProt Q96SD1 (Q96SD1 whole entry, looked up): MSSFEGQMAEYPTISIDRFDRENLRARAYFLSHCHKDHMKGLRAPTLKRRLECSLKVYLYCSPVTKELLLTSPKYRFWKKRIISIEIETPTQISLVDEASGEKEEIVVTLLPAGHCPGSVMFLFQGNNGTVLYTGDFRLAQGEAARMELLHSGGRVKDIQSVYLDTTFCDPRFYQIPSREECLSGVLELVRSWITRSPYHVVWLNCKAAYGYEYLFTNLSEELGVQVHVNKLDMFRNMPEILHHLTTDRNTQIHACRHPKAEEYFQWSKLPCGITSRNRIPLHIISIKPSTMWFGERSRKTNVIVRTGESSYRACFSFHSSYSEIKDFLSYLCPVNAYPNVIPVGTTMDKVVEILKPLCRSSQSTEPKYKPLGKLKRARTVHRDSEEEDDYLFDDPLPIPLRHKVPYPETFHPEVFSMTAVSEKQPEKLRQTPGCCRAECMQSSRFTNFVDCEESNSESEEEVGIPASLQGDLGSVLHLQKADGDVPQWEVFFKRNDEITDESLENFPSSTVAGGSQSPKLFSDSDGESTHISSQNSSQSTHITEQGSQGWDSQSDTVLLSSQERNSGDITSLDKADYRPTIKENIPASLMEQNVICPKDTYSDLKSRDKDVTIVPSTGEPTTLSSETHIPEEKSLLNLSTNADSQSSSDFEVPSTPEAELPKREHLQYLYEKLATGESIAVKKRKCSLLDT
Sequence of UniProt Q9UJV9 (Q9UJV9 whole entry, looked up): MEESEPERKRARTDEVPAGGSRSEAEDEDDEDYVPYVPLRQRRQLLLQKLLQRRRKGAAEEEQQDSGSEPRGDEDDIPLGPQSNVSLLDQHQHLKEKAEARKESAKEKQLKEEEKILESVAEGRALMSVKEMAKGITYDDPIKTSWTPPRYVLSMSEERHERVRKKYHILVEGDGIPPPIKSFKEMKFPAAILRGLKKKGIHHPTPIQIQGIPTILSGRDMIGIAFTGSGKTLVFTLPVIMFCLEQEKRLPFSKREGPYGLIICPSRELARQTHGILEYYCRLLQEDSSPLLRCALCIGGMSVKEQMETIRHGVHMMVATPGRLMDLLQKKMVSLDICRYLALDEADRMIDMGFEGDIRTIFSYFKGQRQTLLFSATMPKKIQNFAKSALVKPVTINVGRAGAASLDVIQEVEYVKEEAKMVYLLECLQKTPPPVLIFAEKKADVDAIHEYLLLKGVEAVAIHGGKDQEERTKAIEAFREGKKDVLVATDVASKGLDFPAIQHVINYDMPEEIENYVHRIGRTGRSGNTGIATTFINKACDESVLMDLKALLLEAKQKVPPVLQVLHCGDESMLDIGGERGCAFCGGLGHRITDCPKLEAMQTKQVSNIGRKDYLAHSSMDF
Sequence of UniProt Q9BPW9 (Q9BPW9 whole entry, looked up): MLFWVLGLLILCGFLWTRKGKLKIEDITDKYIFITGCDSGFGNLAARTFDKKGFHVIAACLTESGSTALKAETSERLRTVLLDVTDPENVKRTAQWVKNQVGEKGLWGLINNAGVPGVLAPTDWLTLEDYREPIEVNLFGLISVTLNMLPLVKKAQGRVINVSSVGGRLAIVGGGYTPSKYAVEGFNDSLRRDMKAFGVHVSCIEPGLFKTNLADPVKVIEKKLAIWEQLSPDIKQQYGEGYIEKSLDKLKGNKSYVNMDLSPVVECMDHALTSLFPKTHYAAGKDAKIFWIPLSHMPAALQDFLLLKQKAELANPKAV
Sequence of UniProt Q96HD1 (Q96HD1 whole entry, looked up): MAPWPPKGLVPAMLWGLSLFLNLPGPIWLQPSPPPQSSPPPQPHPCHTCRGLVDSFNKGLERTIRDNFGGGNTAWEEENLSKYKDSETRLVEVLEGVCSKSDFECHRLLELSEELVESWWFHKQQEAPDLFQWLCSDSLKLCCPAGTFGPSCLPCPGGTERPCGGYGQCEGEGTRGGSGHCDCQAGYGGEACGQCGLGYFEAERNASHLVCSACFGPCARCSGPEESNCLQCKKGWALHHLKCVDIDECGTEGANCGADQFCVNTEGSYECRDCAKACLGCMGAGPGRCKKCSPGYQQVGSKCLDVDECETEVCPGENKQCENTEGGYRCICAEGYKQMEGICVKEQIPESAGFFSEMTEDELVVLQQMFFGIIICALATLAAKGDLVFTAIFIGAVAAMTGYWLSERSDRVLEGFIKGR
Sequence of UniProt Q14061 (Q14061 whole entry, looked up): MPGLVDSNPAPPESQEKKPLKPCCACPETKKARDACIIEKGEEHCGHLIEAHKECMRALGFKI

Row | Target | probe-labelled cysteine peptide fold change (10 µM) | probe-labelled cysteine peptide fold change (50 µM)
1 | DCLRE1C_Q96SD1_34_AYFLSHCHK (UniProt Q96SD1) | 0.0604 | -0.0702
2 | DHRS9_Q9BPW9_60_GFHVIAACLTESGSTALK (UniProt Q9BPW9) | 0.105 | 0.197
3 | DNM2_P50570-3_427_CVDLVVSELATVIK (UniProt P50570) | -0.0402 | 0.0756
4 | CRELD1_Q96HD1_229_CSGPEESNCLQCK (UniProt Q96HD1) | 0.0143 | -0.197
5 | DGKZ_Q13574_876_EASVPLGTVVVPGDSDLELCR (UniProt Q13574) | 0.514 | 0.581
6 | DDX41_Q9UJV9_540_ACDESVLMDLK (UniProt Q9UJV9) | -0.0247 | -0.111
7 | CORO7_P57737_691_IVWVCDGR (UniProt P57737) | 0.154 | 0.334
8 | DDX58_O95786_428_NTDEALDYICK (UniProt O95786) | 0.0328 | 0.169
9 | DPP8_Q6V1X1_611_LSSPEDDPTCK (UniProt Q6V1X1) | 0.0995 | 0.0507
10 | DIAPH1_O60610_1227_AGCAVTSLLASELTK (UniProt O60610) | -0.0516 | -0.221
11 | COX17_Q14061_23+24_KPLKPCCACPETK (UniProt Q14061) | -0.386 | -0.745
12 | DDB2_Q92466_322_VYSASQWDCPLGLIPHPHR (UniProt Q92466) | 0.0907 | -0.0149
13 | DPYSL2_Q16555_439_THNSSLEYNIFEGMECR (UniProt Q16555) | 0.0805 | -0.109
14 | CTNNA1_P35221_772_TIADHCPDSACK (UniProt P35221) | -0.0482 | -0.0902
15 | DYNC1H1_Q14204_1977_MLSAVSQQVQCIQEALREHSNPNYDK (UniProt Q14204) | -0.708 | -0.193
